The values that follow come from PubChem BioAssay.

Assay [1] in a line: small molecules captured by biotinylated probe aFSTL3 – biochemical, small-molecule microarray, fluorescence 635/667, stem cell growth factor project, primary screen (AID 1064).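 Further: measures binding of the biotinylated anti-FSTL3 antibody to printed compounds.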 The settings on record: higher = more signal.
Assay [2] in a line: binders from COS7 lysate, DM2A8 probe, primary screen, torsin A project, cell lysate, small-molecule microarray, fluorescence 635/667 (AID 1065). The settings on record: higher = more signal, COS7 lysate expressing mutant human TOR1A.
The nature of assay [3]: small molecules captured by biotinylated probe aFGF2 – biochemical, small-molecule microarray, fluorescence 635/667, stem cell growth factor project, primary screen (AID 1067).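 Further: measures binding of biotinylated aFGF2 protein to printed compounds on slides; z-score merges feature fluorescence and signal-to-noise across triplicate slides.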 Conditions: higher = more signal.
Assay [4] in a line: small molecules captured by biotinylated probe aFGF10 – biochemical, small-molecule microarray, fluorescence 635/667, stem cell growth factor project, primary screen (AID 1071).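 Further: score merges 667 nm spot intensity and signal to noise from triplicate slides.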 The settings on record: higher = more signal.
Assay [5] has as its target Neurogenic locus notch homolog protein 2 (Homo sapiens) (UniProt Q04721). The assay is described as follows: small molecules binding Notch2 protein – biochemical, small-molecule microarray, 635 nm fluorescence, stem cell growth factors, primary screen (AID 1073). The settings on record: higher = more signal.
Assay [6] has as its target Pro-neuregulin-1, membrane-bound isoform (Homo sapiens) (UniProt Q02297). The assay is described as follows: small molecules binding neuregulin-1 protein – biochemical, small-molecule microarray, fluorescence 635/667, psychiatric disease protein project, primary screen (AID 1075).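 Further: score combines 667 nm spot fluorescence with signal to noise.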 Conditions: NRG1 binding, 635 nm fluorescence, higher = more signal.
Assay [7] has as its system Neuregulin-1 EGF-like domain. Description: small molecules binding NRG1 EGF domain – biochemical, small-molecule microarray, 635 nm fluorescence, primary screen (AID 1081).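 Further: binding of the protein to compounds printed on small-molecule microarray slides.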 The settings on record: higher = more signal.
Assay [8] can be described thus: FRG1 expression reporter modulators in myotubes – cell-based, C2C12 myotubes, firefly/Renilla luciferase, luminescence, FRG1 inhibition for FSHD, primary screen (AID 1084). Conditions: FRG1 promoter luciferase, higher = more signal, called active from +8 up or from −8 down.
Assay [9] can be described thus: small molecules captured by biotinylated probe aFST – biochemical, small-molecule microarray, fluorescence 635/667, stem cell growth factor project, primary screen (AID 1086).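 Further: score merges 667 nm fluorescence with signal-to-noise of each printed compound spot.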 The settings on record: higher = more signal.
A short description of assay [10]: binders of probe aHhip on microarray, primary screen, stem cell growth factor project, biochemical, small-molecule microarray, fluorescence 635/667 (AID 1087).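 Further: score merges spot fluorescence at 667nm with spot signal to noise ratio.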 The settings on record: higher = more signal.
The subject of assay [11] is PRMT1 (protein arginine N-methyltransferase 1). Description: small molecules binding arginine methyltransferase PRMT1 – biochemical, small-molecule microarray, 635 nm fluorescence, primary screen (AID 1088).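 Further: binding of Prmt1 protein to compounds spotted on small-molecule microarray slides.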 The settings on record: higher = more signal.
Assay [12] can be described thus: growth effects on S. cerevisiae YJM789 – YJM789 clinical isolate, OD600, 24 h, basal, primary screen (AID 1089).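 Further: growth of clinical yeast isolate S. cerevisiae YJM 789 seeded 1000 cells per well; test concentration not given here.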 Conditions: higher = more signal, called active from +8 up or from −8 down.
Assay [13] can be described thus: S. pombe growth modifiers, basal conditions – strain 972, OD600, 24 h, no modulator, primary screen (AID 1090).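 Further: basal condition with compound alone and no growth modifier present; test concentration not given here.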 The settings on record: S. pombe 972 growth, higher = more signal, called active from +8 up or from −8 down.
Assay [14] in a line: budding yeast growth modifiers under rapamycin – strain BY4716, OD600, 96 h, primary screen (AID 1091). Further: test concentration not given here. Conditions: S. cerevisiae BY4716 + rapamycin, higher = more signal, called active from +8 up or from −8 down.
In assay [15] the target is Torsin-1A-interacting protein 2 (Homo sapiens) (UniProt Q8NFQ8). The assay is described as follows: small molecules binding lysate-expressed LULL1 – cell lysate, human LULL1 lysate, 635/667 nm fluorescence, primary screen (AID 1092).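 Further: probe is lysate of COS7 cells overexpressing human LULL1; score merges per-feature 667 nm fluorescence with signal-to-noise.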 The settings on record: small-molecule microarray, hLULL1 lysate binding, 635 nm fluorescence; higher = more signal.
Assay [16] in a line: optical density change of DRC41 E. coli – strain DRC41, OD650, 24 h, E. coli filamentation project, primary screen (AID 1093).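 Further: MC1000 strain lacking acrAB efflux and sulA so SOS filamentation is blocked; test concentration not given here.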 The settings on record: E. coli DRC41 growth, higher = more signal, called active from +8 up or from −8 down.
Assay [17] can be described thus: probe aLefty2 binding to arrayed compounds – biochemical, biotinylated probe, 635/667 nm fluorescence, primary screen (AID 1094).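 Further: score merges spot fluorescence near 667 nm with spot signal-to-noise ratio.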 Conditions: small-molecule microarray, higher = more signal.
For assay [18], the system named is Noggin (protein binding on small-molecule microarray). Description: small molecules binding Noggin protein – biochemical, 635/667 nm fluorescence, primary screen (AID 1095).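 Further: score merges 667 nm feature fluorescence with signal to noise over triplicate slides.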 The settings on record: 635 nm fluorescence, higher = more signal.
The target of assay [19] is Neurogenic locus notch homolog protein 3 (Homo sapiens) (UniProt Q9UM47). Description: small molecules binding NOTCH3 protein – biochemical, 635/667 nm fluorescence, primary screen (AID 1096). The settings on record: small-molecule microarray, 635 nm fluorescence, higher = more signal.
A short description of assay [20]: probe aEGFR binding to arrayed compounds – biochemical, biotinylated probe, 635/667 nm fluorescence, primary screen (AID 1097).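 Further: probe is a biotinylated anti-EGFR antibody binding compounds printed on slides; score combines fluorescence near 667 nm and signal to noise of each spot.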 The settings on record: small-molecule microarray, higher = more signal.

Activity calls are given as the source filed them.

Chain of Neurogenic locus notch homolog protein 2 (Homo sapiens) (Q04721 whole entry, looked up, canonical isoform): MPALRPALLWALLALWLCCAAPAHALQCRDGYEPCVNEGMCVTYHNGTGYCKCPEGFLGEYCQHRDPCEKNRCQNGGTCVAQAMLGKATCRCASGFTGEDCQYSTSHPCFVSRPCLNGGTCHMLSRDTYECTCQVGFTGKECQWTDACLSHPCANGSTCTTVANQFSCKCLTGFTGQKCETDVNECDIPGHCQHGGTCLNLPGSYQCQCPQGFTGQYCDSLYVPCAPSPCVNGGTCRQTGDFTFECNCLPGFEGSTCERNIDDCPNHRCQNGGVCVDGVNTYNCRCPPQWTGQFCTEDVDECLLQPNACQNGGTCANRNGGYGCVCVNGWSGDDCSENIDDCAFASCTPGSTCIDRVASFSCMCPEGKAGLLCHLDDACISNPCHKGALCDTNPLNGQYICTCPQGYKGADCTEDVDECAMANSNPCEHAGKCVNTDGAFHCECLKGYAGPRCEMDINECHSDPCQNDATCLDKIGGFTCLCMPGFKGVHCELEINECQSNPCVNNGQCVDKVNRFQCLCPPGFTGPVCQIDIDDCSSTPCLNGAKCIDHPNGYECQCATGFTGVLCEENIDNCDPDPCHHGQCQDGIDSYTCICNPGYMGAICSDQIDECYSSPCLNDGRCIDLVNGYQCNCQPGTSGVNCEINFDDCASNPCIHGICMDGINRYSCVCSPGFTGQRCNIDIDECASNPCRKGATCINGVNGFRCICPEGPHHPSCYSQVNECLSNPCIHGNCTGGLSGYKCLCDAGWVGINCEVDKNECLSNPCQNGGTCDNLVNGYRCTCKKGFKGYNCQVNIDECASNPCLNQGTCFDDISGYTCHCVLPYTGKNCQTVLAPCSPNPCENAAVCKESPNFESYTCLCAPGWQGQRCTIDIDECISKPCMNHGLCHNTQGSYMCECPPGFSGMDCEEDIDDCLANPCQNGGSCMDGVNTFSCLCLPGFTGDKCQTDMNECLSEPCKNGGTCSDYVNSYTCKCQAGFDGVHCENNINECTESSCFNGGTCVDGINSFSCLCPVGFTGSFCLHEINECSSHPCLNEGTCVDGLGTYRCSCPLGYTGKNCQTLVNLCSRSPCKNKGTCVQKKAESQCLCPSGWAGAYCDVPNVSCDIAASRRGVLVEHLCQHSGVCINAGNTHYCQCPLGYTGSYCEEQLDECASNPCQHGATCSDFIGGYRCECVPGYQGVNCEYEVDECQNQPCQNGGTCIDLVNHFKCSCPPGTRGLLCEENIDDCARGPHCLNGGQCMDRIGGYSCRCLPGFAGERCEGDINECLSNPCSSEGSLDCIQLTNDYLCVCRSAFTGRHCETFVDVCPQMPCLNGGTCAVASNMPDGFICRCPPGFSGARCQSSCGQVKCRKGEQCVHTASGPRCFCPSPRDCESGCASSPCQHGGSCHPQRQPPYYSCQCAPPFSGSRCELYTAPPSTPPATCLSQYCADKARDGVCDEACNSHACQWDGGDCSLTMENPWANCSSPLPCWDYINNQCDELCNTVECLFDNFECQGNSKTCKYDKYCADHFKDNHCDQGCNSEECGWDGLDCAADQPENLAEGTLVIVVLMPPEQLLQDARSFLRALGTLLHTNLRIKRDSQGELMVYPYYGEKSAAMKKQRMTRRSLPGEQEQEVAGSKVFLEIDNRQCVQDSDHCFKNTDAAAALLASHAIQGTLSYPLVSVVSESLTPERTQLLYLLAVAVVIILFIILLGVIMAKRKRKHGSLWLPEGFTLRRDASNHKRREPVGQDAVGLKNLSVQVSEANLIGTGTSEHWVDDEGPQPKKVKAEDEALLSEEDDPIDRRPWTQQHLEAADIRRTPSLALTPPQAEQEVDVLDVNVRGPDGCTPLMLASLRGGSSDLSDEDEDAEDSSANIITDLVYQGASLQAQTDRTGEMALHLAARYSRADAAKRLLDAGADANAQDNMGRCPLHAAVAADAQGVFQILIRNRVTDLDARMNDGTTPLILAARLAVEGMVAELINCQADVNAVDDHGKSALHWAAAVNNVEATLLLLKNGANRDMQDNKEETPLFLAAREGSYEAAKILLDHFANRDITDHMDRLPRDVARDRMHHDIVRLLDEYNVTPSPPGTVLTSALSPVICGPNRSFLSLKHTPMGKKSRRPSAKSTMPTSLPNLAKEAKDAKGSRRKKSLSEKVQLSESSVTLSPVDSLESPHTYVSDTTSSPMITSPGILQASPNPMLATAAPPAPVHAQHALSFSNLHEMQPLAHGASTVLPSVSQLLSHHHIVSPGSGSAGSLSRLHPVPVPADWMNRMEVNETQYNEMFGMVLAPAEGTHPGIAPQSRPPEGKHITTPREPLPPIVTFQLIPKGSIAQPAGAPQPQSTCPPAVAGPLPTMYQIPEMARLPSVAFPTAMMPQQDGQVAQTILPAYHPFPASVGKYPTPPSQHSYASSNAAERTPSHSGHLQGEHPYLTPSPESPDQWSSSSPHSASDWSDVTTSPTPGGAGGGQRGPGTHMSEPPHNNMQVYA
Chain of Torsin-1A-interacting protein 2 (Homo sapiens) (Q8NFQ8 whole entry, looked up): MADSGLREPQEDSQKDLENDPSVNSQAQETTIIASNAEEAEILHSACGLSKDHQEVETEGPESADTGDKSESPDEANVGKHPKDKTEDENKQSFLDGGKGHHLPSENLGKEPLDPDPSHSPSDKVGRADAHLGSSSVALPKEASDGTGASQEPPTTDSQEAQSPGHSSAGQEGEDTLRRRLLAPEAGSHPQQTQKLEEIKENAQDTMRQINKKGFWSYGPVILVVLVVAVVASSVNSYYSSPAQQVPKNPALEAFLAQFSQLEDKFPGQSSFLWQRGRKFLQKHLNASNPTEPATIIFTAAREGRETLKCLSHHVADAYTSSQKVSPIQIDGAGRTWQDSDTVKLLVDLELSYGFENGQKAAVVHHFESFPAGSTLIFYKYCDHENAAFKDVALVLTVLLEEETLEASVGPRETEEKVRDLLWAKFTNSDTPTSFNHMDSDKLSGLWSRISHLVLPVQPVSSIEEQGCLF
Chain of Pro-neuregulin-1, membrane-bound isoform (Homo sapiens) (Q02297 whole entry, looked up, the tested form may be a part, canonical isoform): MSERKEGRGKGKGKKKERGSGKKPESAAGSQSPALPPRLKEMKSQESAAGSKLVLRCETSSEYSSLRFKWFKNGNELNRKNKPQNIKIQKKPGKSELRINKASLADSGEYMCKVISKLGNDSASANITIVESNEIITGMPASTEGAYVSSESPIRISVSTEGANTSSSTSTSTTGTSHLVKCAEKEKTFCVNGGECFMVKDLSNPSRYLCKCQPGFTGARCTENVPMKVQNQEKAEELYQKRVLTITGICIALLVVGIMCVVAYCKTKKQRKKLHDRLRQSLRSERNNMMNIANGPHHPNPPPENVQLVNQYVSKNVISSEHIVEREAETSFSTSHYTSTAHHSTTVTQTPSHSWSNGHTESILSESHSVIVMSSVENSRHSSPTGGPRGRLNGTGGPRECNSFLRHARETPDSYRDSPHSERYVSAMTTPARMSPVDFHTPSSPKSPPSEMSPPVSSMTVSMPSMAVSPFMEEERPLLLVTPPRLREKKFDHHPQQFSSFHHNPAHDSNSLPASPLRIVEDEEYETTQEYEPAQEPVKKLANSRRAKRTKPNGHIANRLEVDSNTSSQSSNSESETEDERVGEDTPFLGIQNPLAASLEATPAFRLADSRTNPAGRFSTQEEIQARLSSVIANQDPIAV

Consider `O=c1cccc(-c2ccc(F)cc2)o1`, for which the composite z-score in [1] is -0.227; in assay [2], -0.0321; in assay [3], -0.0455; in assay [4], 0.255; in [5] it was 0.607; in assay [6], -0.219. Besides, the composite z-score in assay [7] is 1.08; in [9], 0.552; in assay [10] it was 0.643; in assay [11] it was 0.777; in assay [15] it was -0.326; in [17], -0.0591. Also, the results for the composite z-score in assay [18], in assay [19] and in assay [20] were 0.245, 0.784 and 0.132, respectively. Further, the z-score is 0.855 (inactive) in assay [8]; -1.28 (inactive) in assay [12]; -0.0295 (inactive) in assay [13]; -0.313 (inactive) in [14]; -0.428 (inactive) in assay [16].
As for `CC(C)(C)OC(=O)CC[C@]12N=C(c3ccc(OCCCO)cc3)O[C@H]1c1ccccc1N(Cc1ccccc1)C2=O`, the composite z-score worked out at 0.555 in [1]; 0.178 in assay [2]; 0.0436 in assay [3]; 0.329 in [4]; 0.0567 in [5]; 0.457 in assay [6]. Further, the composite z-score in assay [7] is 1.13; in assay [9], 0.259; in [10] it was -0.187; in [11] it was 1.54; in assay [15] it was 2.72; in [17], 0.12. Also, the composite z-score in assay [18] is 0.938; in assay [19], 0.967; in assay [20], -0.128. For the same compound, the z-score in assay [8] was -1.7 (inactive); in assay [12] it was 0.429 (inactive); in assay [13], -1.1 (inactive); in assay [14] it was 5.79 (inactive); in assay [16], 0.911 (inactive).
With `CC(C)C(=C=CC[C@@H](O)c1cccc(OCCO)c1)C[C@@H](O)c1ccccn1`, the composite z-score in assay [1] is -0.437; in assay [2], -0.0934; in assay [3], -0.147; in assay [4], 0.815; in [5], -0.553; in [6], -0.253. Besides, the composite z-score in [7] was 0.125; in [9] it was -0.0246; in [10], -0.137; in assay [11] it was 0.504; in assay [15], 1.26; in assay [17], -0.283. The composite z-score is 0.38 in assay [18], 0.603 in assay [19] and -0.161 in assay [20]. For the same compound, the z-score was 1.35 (inactive) in assay [8]; -0.282 (inactive) in assay [12]; -0.361 (inactive) in assay [13]; -0.419 (inactive) in assay [14]; 0.379 (inactive) in assay [16].
As for `COCCOC(=O)N1C(=O)[C@@]2(c3ccccc31)[C@H](c1ccccc1OCCO)N1[C@H](c3ccccc3)[C@H](c3ccccc3)OC(=O)[C@H]1[C@@H]2C(=O)N1CCCCCCC1`, the composite z-score in assay [1] was 4.11; in assay [2], 2.32; in [3], 0.959; in assay [4], 1.32; in [5] it was 1.78; in [6] it was 2.25. The composite z-score in assay [7] was 1.39; in [9], 3.36; in assay [10], 2.53; in [11] it was 1.54; in [15], 4.47; in [17] it was 1.97. For the same compound, the composite z-score in [18] turned out to be 1.78; in assay [19], 1; in [20], 1.48. In addition, the z-score in assay [8] was -3.81 (inactive); in [12], 1.3 (inactive); in [13], 1.35 (inactive); in [14], 5.52 (inactive); in assay [16], -0.489 (inactive).
On to `O=C1c2ccccc2[C@](Cc2ccccc2I)(C(=O)NC2CC2)[C@H](c2ccc(CO)cc2)N1Cc1ccccc1C(F)(F)F`, for which the composite z-score was -0.0446 in [1]; 0.338 in assay [2]; -0.0878 in assay [3]; 0.433 in assay [4]; -0.229 in assay [5]; 1.74 in assay [6]. Moreover, the composite z-score was 1.26 in assay [7]; 0.11 in assay [9]; -0.0726 in assay [10]; 1.55 in [11]; 2.76 in [15]; -0.0817 in assay [17]. Further, the composite z-score in [18] was 0.894; in assay [19], 1.06; in [20], -0.139. The z-score in [8] is -2.07 (inactive); in assay [12] it was -0.124 (inactive); in assay [13], -0.684 (inactive); in assay [14] it was 0.341 (inactive); in assay [16], -1.8 (inactive).
With `CC1CC/C=C\[C@H]2OC34C=CCN(C(C)(C)C)C(=O)[C@H]3N(C(CO)C(C)C)C(=O)[C@@H]4C2C(=O)O1` (stereo not given in full), the composite z-score was -0.259 in assay [1]; 2.01 in assay [2]; -0.141 in assay [3]; 0.323 in assay [4]; -0.147 in assay [5]; 0.867 in [6]. The composite z-score in assay [7] was 1.5; in assay [9] it was -0.0219; in assay [10], -0.318; in assay [11] it was -0.447; in assay [15] it was 2.5; in assay [17], -0.147. In addition, the composite z-score in assay [18] is 0.476; in assay [19], 0.551; in [20], -0.0968. In addition, the z-score is 1.44 (inactive) in [8]; -1.38 (inactive) in [12]; -0.429 (inactive) in [13]; -0.851 (inactive) in [14]; -0.515 (inactive) in assay [16].
Take `[N-]=[N+]=NCc1ccccc1C[C@@]1(C(=O)N2CCCCC2)N=C(c2ccc(OCCCO)cc2)O[C@@H]1c1ccccc1CN=[N+]=[N-]`: the composite z-score in [1] is 0.319; in assay [2] it was 1.42; in assay [3], 0.0234; in assay [4], 0.144; in assay [5] it was 1.14; in assay [6], 0.698. In addition, the composite z-score is 0.901 in [7]; 0.828 in assay [9]; -0.177 in [10]; 1.28 in assay [11]; 2.46 in assay [15]; 0.154 in [17]. The figures for the composite z-score in assay [18], in [19] and in assay [20] were -0.147, 0.278 and -0.0833, respectively. For the same compound, the z-score in assay [8] is -3.69 (inactive); in assay [12] it was -0.364 (inactive); in assay [13] it was 0.78 (inactive); in assay [14], 25.9 (active); in assay [16], 0.76 (inactive).
Consider `COc1ccc(C(=O)Nc2cccc(CN3C(=O)[C@]4(O[C@H](CCn5cc([C@H](O)c6ccccc6)nn5)[C@@H]([Si](C)(C)c5ccc(OC)cc5)[C@@H]4C)c4ccccc43)c2)cc1`, for which the composite z-score in assay [1] was 0.243; in [2] it was -0.505; in assay [3] it was -0.0709; in assay [4] it was 0.266; in assay [5] it was -0.122; in [6] it was 1.04. Further, the composite z-score in assay [7] was 0.933; in [9] it was 0.0644; in [10], -0.0618; in [11] it was 0.682; in [15], 1.38; in assay [17], -0.0674. Moreover, the composite z-score in assay [18] was 0.383; in assay [19] it was 0.889; in assay [20], -0.128. Besides, the z-score in [8] is -0.454 (inactive); in assay [12], -0.228 (inactive); in [13] it was -1.99 (inactive); in assay [14], 0.678 (inactive); in assay [16], 1.48 (inactive).
